Data published in PubChem BioAssay (NCI).
About 83,000 compounds went through this panel and 20% of them were active in at least one assay; those are over-represented in the sample as a whole.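 Negative percent growth values reflect cell death: -40 means 40% of the cells present at the start died, and -100 means all died.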 Values without a mark were called inactive. The source made the active and inactive calls. Rule for the calls: active = growth percent below 10; inactive = the rest.

Legend:
Experiment in all cases: NCI-60 one-dose screen, 48 h (100 = growth as untreated, 0 = no growth, -100 = all killed)
[1] = system: SK-MEL-2 melanoma; conditions: 10 µM unless noted
[2] = system: SN12C renal; conditions: 10 µM unless noted
[3] = system: UO-31 renal; conditions: 10 µM unless noted
[4] = system: ACHN renal; conditions: 10 µM unless noted
[5] = system: CAKI-1 renal; conditions: 10 µM unless noted
[6] = system: A498 renal; conditions: 10 µM unless noted
[7] = system: MOLT-4 leukemia; conditions: 10 µM unless noted
[8] = system: SR leukemia; conditions: 10 µM unless noted
[9] = system: RPMI-8226 leukemia; conditions: 10 µM unless noted
[10] = system: OVCAR-8 ovarian; conditions: 10 µM unless noted
[11] = system: OVCAR-5 ovarian; conditions: 10 µM unless noted
[12] = system: OVCAR-4 ovarian; conditions: 10 µM unless noted
[13] = system: SK-OV-3 ovarian; conditions: 10 µM unless noted
[14] = system: IGROV1 ovarian; conditions: 10 µM unless noted
[15] = system: OVCAR-3 ovarian; conditions: 10 µM unless noted
[16] = system: HS 578T breast; conditions: 10 µM unless noted
[17] = system: NCI/ADR-RES ovarian; conditions: 10 µM unless noted
[18] = system: EKVX NSCLC; conditions: 10 µM
[19] = system: TK-10 renal; conditions: 10 µM unless noted
[20] = system: CCRF-CEM leukemia; conditions: 10 µM

SMILES | growth [1] | growth [2] | growth [3] | growth [4] | growth [5] | growth [6] | growth [7] | growth [8] | growth [9] | growth [10] | growth [11] | growth [12] | growth [13] | growth [14] | growth [15] | growth [16] | growth [17] | growth [18] | growth [19] | growth [20]
CCCCCCC(=O)C(C)C | 115% | 104% | 92.3% | 103% | 91% | 115% | 96.6% | 90.7% | 105% | 99.1% | 110% | 110% | 110% | 102% | 107% | 105% | 103% |  |  | 
OCCN1CCCN(CCCN2c3ccccc3Sc3ccc(C(F)(F)F)cc32)CC1 | 81.5% | 62.9% | 41.8% | 68% | 85.7% | 73.7% | 23.4% |  | 42.2% | 91% | 83.9% | 54.4% | 77.3% | 41.3% | 78.7% | 29.1% | 73.5% |  |  | 
COc1cc(-c2nn(-c3ccc(NC(=O)c4ccc(Cl)c(C(F)(F)F)c4)cc3)cc2-c2ccncc2)ccc1Cl |  | 52.7% | 16.3% | 18.2% | -16.7% (active) | 31.9% | 3.94% (active) | 2.82% (active) | -23% (active) | 49.2% | 55.7% | 46.4% | 60.5% | 46.7% | 28.7% | -49.7% (active) | 30.7% | 24.3% | 6.27% (active) | 6.52% (active)
COC1=CC(c2ccc[nH]2)=N/C1=C\c1[nH]c(C)c(C(=O)CCCCC(=O)NC(C)(C)C)c1C | 98% | 55.3% | 18% |  | 34.1% |  | 21.2% |  |  | 28.2% | 48.3% | 39.6% | 102% |  | 18.4% |  | 30.1% |  |  | 68.5%
Cc1[nH]n(C(=S)Nc2nc3cc(Cl)c(F)cc3s2)c(=O)c1N=Nc1ccc(F)c(Cl)c1 |  | 100% | 93% | 104% |  | 65.8% | -16.5% (active) |  | 70.9% | 103% | 103% | 91.5% | 97.8% | 88.4% | 98.2% | 85% | 103% | 80.1% | 129% | 19.3%
O=C1OC(c2ccc(-c3ccccc3)cc2)=C/C1=C/c1c2ccccc2cc2ccccc12 |  | 101% | 92.8% | 97.6% |  | 83.7% | 72.6% | 81.2% | 85.3% | 97.6% | 83.7% | 95.7% | 96% | 101% | 97.9% | 89.8% | 96.5% | 65.5% | 77.9% | 69.9%
COc1cc2cn3c4ccc(O)cc4[nH]c(=O)c3c2cc1OC |  | 37% | -32.2% (active) | -26% (active) | -51.7% (active) | -20.6% (active) | -9.94% (active) | -17.5% (active) | -2.13% (active) | 0.127% (active) | 30% |  |  | -3.23% (active) | -13.9% (active) | -11.2% (active) | 24.7% | 18.4% | -22.6% (active) | 5.83% (active)
CC(=O)N1CCN(CCNC(=O)n2cc(-c3ccncc3)c(-c3cc(O)cc(Cl)c3)n2)CC1 |  | 94.4% | 72.9% | 76.9% | 99% | 93.1% | 67.3% | 16.7% |  | 66% | 110% | 116% | 101% | 76.2% | 102% | 91.9% | 101% | 112% | 62.5% | 71.6%
O=C(Nc1ccc(-n2cc(-c3ccncc3)c(-c3ccc(Cl)c(O)c3)n2)cc1)Nc1ccc(Cl)c(C(F)(F)F)c1 |  | 31.1% | -32.6% (active) | 2.3% (active) | -32.5% (active) | 63.6% | -1.95% (active) | -10.6% (active) |  | 1.06% (active) | 30.1% | 16.1% | 3.02% (active) | -0.0868% (active) | 2.48% (active) | -38.6% (active) | 6.63% (active) | 1.43% (active) | -12.1% (active) | 
O=C(Nc1ccc(-n2cc(-c3ccncc3)c(-c3ccc(Cl)c(O)c3)n2)cc1)c1ccc(Cl)c(Cl)c1 |  | 65.7% | 14.8% | 38.4% | 0.324% (active) | 83.8% |  | 5.94% (active) | -25.9% (active) | 38.5% | 56.5% | 47.4% | 34.1% | 67.4% | 61.3% | -35.1% (active) | 51.6% | 61.8% | 33% | 40.2%
O=c1[nH]c2cc(O)ccc2n2cc3c(F)cccc3c12 |  | 53.6% | 12% | 24.5% | -8.76% (active) | 39.5% | 6.71% (active) | 9.4% (active) | 46.2% | 24.6% | 43.8% |  | -4.03% (active) |  | 30.3% | -26.1% (active) | 17.2% | 25.2% | 6.81% (active) | 49%
NCCCOc1cc2ccccc2cc1C(=O)Nc1ccc(Cl)cc1OC(=O)c1cc2ccccc2cc1OCCCN |  | -41.2% (active) |  | -96.7% (active) | -75.7% (active) | -96.1% (active) | -17% (active) |  | -46.6% (active) | -77% (active) | -92.7% (active) | -74.4% (active) | -90.8% (active) |  | -99.1% (active) | -46.8% (active) | -61.5% (active) | -53.7% (active) |  | 
Nc1nc2cc(O)ccc2n2cc3c(F)cccc3c12 |  | 47% | 2.79% (active) | 18.9% | -12.1% (active) | 41.5% | 3.96% (active) | 10.8% | 53.7% | 26.5% | 38.7% | -4.95% (active) |  | 18.4% | 30% | -21.4% (active) | 15.8% | 24.8% | -12.5% (active) | 58.4%
N#Cc1c2cccnc2c2nnc3cc(Cl)c(Cl)cc3n12 |  | 75% | 30.8% | 10.2% | -3.12% (active) | 80.9% |  | 5.53% (active) | 35.3% | -19.5% (active) | 89.3% | -4.97% (active) | 90% | 10.6% | -9.66% (active) | -56.8% (active) | -5.61% (active) | 80.8% | -31.8% (active) | 29.1%
Cc1cc2cn3c4ccc(O)cc4nc(N)c3c2cc1C |  | 44.6% | 6.2% (active) | 7.58% (active) | -4.28% (active) | 21.1% | 5.17% (active) | -23.5% (active) | -20.1% (active) | 5.39% (active) | 28.9% |  |  |  | 16.5% | -16.3% (active) | 9.17% (active) | 37.2% | 5.03% (active) | 11.5%
CC(=O)N1CCN(CCNC(=O)n2cc(-c3ccncc3)c(-c3ccc(O)c(Cl)c3)n2)CC1 |  | 102% | 131% | 105% | 136% | 118% | 85.8% | 85% | 102% | 106% | 114% | 127% | 104% | 127% | 112% | 139% | 107% | 133% |  | 95.8%
COc1cc(-c2nn(-c3ccc(NC(=O)c4cc(Cl)cc(Cl)c4)cc3)cc2-c2ccncc2)ccc1Cl |  | 91.9% | 65.7% | 94.9% | 38.8% | 78.9% | 27.6% | 14.6% |  | 96.9% | 95.7% | 100% | 111% | 116% | 81% |  | 84.2% | 80.1% | 69.4% | 
COc1cccc(-c2cc(-c3cc4ccccc4oc3=O)nc(N)n2)c1 |  | 98.6% | 55.8% | 98.3% | 111% | 127% | 91.4% | 92.3% | 108% | 111% | 98.2% |  |  |  | 95% | 80.8% | 105% | 99.2% | 74.5% | 87.6%
